Screens (PubChem BioAssay)
Shown are actives, neighbours in structure and some others; about 1.7% of the full set was active somewhere.
RecA splice inh – Mtb RecA intein splicing inhibitors, primary screen, biochemical, fluorescence, HTS. inhibition, % (no concentration beside the values). 290,000 compounds, 0.75% hits. cell-free RecA intein splicing. Protein RecA (Mycobacterium tuberculosis (strain ATCC 25618 / H37Rv)), P9WHJ3. AID 2221, 2009; in the data active = inhibition above about 30%
Target sequence (P9WHJ3 whole entry, looked up, canonical isoform): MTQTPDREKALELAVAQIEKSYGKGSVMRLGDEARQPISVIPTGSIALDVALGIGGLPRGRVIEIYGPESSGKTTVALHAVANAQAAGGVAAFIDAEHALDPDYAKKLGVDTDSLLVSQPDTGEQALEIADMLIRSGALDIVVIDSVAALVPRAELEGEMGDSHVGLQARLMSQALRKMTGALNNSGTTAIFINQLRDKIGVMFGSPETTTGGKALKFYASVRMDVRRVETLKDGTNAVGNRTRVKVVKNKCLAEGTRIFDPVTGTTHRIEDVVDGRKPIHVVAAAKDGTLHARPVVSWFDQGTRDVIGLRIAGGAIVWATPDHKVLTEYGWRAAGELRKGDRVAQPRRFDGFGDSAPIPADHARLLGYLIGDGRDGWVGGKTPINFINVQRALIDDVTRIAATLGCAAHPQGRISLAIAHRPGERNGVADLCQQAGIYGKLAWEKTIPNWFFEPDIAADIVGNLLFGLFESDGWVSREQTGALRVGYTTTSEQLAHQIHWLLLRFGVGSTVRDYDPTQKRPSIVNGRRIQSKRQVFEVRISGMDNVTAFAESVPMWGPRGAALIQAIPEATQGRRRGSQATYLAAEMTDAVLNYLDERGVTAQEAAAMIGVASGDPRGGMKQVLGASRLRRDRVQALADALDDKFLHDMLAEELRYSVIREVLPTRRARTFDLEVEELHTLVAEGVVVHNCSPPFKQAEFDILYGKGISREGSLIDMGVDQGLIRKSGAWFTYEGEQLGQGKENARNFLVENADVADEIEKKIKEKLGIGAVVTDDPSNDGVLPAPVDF
PfHsp40 rescue – rescue of yeast from PfHsp40 toxicity, primary screen, S. cerevisiae, ATP luminescence; growth rescue, % at 12.5 µM; S. cerevisiae expressing PfHsp40, growth rescue; 340,000 compounds, 0.68% hits; in the data active = growth rescue above about 28%, passing the limit was not always enough;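 note: yeast W303a lacking pdr1 and pdr3 grown in galactose medium; growth measured after three days at 30 °C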
Mtb bLac sens – beta-lactam sensitization of Mtb H37Rv, H37Rv | M. tuberculosis H37Rv growth with meropenem, percent inhibition | inhibition, % at 25 µM | 330,000 compounds, 0.27% hits; call rule not given here;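 note: growth measured after seven days incubation then overnight dye step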
Mtb hypoxia rep – PubChem AID 1159583; fluorescence inhibition, % (no concentration beside the values); M. tuberculosis hypoxia-regulated fluorescent reporter, fluorescence; 300,000 compounds, 0.1% hits; in the data active = fluorescence inhibition mostly above about 23%, no sharp cut-off; inactive = mostly below about 17%
CCHF vOTU inh-1 – CCHFV vOTU protease inhibitors, primary screen, biochemical, Pep-AMC substrate, fluorescence; AID 651958, 2012; Crimean-Congo hemorrhagic fever virus L polyprotein viral ovarian tumor (vOTU) protease …; inhibition, % at 11.5 µM; 370,000 compounds, 0.55% hits
GFP chromo cs – counter-screen: blocks GFP chromophore formation, dose response, counter-screen, biochemical, fluorescence, homogeneous; shares compounds with RecA splice inh; cell-free GFP chromophore formation; EC50, µM; 2,100 compounds, 83% hits; AID 434968, 2010; call rule not given here
CCHF vOTU inh-2 – CCHFV vOTU protease inhibitors, confirmation, biochemical, Pep-AMC substrate, fluorescence; shares compounds with CCHF vOTU inh-1; Recombinant CCHFV vOTU; inhibition, % at 11.5 µM; 1,900 compounds, 17% hits; AID 686976, 2013
A number is an active result; – = inactive; · = not tested or not shown. Cut-off read from the data, not from the text of the source, unless noted: active = inhibition above about 30%; inactive = the rest.

SMILES | RecA splice inh | PfHsp40 rescue | Mtb bLac sens | Mtb hypoxia rep | CCHF vOTU inh-1 | GFP chromo cs | CCHF vOTU inh-2
COc1ccc(OC2C=CC(c3ccccc3)OC2COC(=O)CCC(C)=NOC(C)c2cn(C3COCC3O)nn2)cc1 (stereo unspecified) | · | · | · | – | · | · | ·
O=C(CSc1nc2ccccc2nc1SCC(=O)N1CCCCC1)N1CCCCC1 | – | – | – | – | – | · | ·
COc1ccc(C=C2C(=O)c3ccccc3C2=O)cc1O | – | – | – | – | – | · | ·
CN1C(=O)N(C)C(=O)C2(Cc3cc(N)ccc3N3CCN(c4ccccc4F)CC32)C1=O (stereo unspecified) | – | · | – | · | – | · | ·
CC1=NN(Cc2ccccc2)C(=O)C1 | 89 | – | – | – | 36 | 7.6 | –
COc1ccc(-c2cc(=O)[nH][nH]2)cc1OC | 99 | – | – | – | 60 | 0.97 | –
COC(=O)C(CCSC)NC(=O)NC1CCN(Cc2ccccc2)CC1 (stereo unspecified) | · | · | · | – | · | · | ·
CC[C@@]12C(=O)N(c3cccc(F)c3)C(=O)N1C(c1ccc(OC)cc1)C1C(=O)N(C(C)(C)C)C(=O)C12 (stereo partly specified) | · | · | · | – | · | · | ·
CC1(C)CC(=O)C(Br)=C(O)C1 | · | – | · | – | – | · | ·
O=C(NN=Cc1cc([N+](=O)[O-])ccc1O)C1CC1 | · | · | · | – | · | · | ·
CC1=CC(C)(C)N2C(=O)C(=Nc3ccc(O)cc3)c3cccc1c32 | 39 | – | – | – | 82 | – | –
S=C1Nc2ccccc2CS1 | · | · | · | · | – | · | ·
O=[N+]([O-])c1cc(S(=O)(=O)N=C(c2ccccc2)N2CCOCC2)ccc1Cl | · | · | · | – | · | · | ·
Cc1sc2ncnc(Sc3nnnn3-c3ccccc3)c2c1C | 33.8 | – | – | – | – | 17.8 | ·
COc1ccc(NC(=O)c2ccc(Cl)nc2)cc1S(=O)(=O)N1CCOCC1 | · | – | – | – | – | · | ·
O=S(=O)(c1ccc2c(c1)CCCN2)N1CCCC1 | · | – | – | – | – | · | ·
COc1cc(/C=C(\C#N)c2nc3ccccc3o2)ccc1O | 34 | – | – | – | 33 | 17 | –
O=C(NN=C/C=C\c1ccco1)c1cccnc1 | · | · | · | – | · | · | ·
COC(=O)C1=C(c2cccc(OC)c2OC)CC2CCC1N2C(=O)NCc1ccc(C(F)(F)F)cc1 (stereo unspecified) | · | · | · | – | · | · | ·
COc1ccc(Cc2nccc3cc(OC)c(OC)cc23)cc1OC | 93 | – | – | – | 92 | 7.3 | 40
O=C1C=C(NCc2ccccc2)c2ccccc2C1=O | 92 | – | · | – | 64 | 0.86 | 89
CC1OC(Nc2cccc3ccccc23)C(O)C(O)C1O (stereo unspecified) | 46 | – | – | – | 65 | – | –
CC1=NN(c2ccccc2)C(=O)C1 | 89 | – | – | · | 87 | 3.1 | –
CN(C)c1ccc(/C=C/[N+](=O)[O-])cc1 | – | – | – | · | – | · | ·
O=C(NC(c1ccccc1)C1CC1C(=O)O)OCc1ccccc1 (stereo unspecified) | · | · | · | – | · | · | ·
SMILES | RecA splice inh | PfHsp40 rescue | Mtb bLac sens | Mtb hypoxia rep | CCHF vOTU inh-1 | GFP chromo cs | CCHF vOTU inh-2
Cc1ccc(S(=O)(=O)Nc2ccc(O)c3ccccc23)c(C)c1 | 97 | – | – | – | 66 | 0.23 | –
O=C(C=Cc1ccc(Cl)c([N+](=O)[O-])c1)Nc1cccc(NC(=O)c2ccco2)c1 | · | · | · | – | · | · | ·
CC1=NN(c2ccc(Cl)cc2)C(=O)C1 | 96 | – | – | – | 41 | 3.5 | –
Cc1ccccc1C=NNC(=O)c1ccccc1-n1cccc1 | · | · | · | – | · | · | ·
Cc1ccc(C)c(S(=O)(=O)Nc2ccc(O)c3ccccc23)c1 | 95 | – | – | – | 62 | 0.23 | –
CC1=NN(c2ccc(N)cc2)C(=O)C1 | 74 | – | – | – | 57 | 2.9 | –
CCN1C(=O)C2C(c3ccc(C)cc3)N3C(=O)N(c4ccc(C)cc4)C(=O)[C@@]3(CC)C2C1=O (stereo partly specified) | · | · | · | – | · | · | ·
CC(C)CC(NC(=O)c1nc[nH]c1C(=O)N1CCc2ccccc2C1)C(=O)OCc1ccccc1 (stereo unspecified) | · | · | · | – | · | · | ·
COc1cc(/C=C2/C(=O)N(c3ccc([N+](=O)[O-])cc3)N=C2N2CCOCC2)ccc1O | 46 | – | – | – | 115 | 23 | –
O=[N+]([O-])c1ccccc1NS(=O)(=O)c1ccccc1 | · | · | · | · | – | · | ·
O=C(NN=Cc1c[nH]c2ccccc12)C1CC1c1ccccc1 (stereo unspecified) | · | · | · | – | · | · | ·
CCN(CC)c1ccc(C=NN2CCN(c3ccccn3)CC2)cc1 | · | · | · | – | · | · | ·
COc1cc2c(cc1OC)-c1c(OC)c(OC)cc3c1[C@H](C2)N(C)CC3 | 34 | – | – | · | 89 | 22 | 79
O=C(CCl)NC(=O)NC12CC3CC(CC(C3)C1)C2 | 58.7 | – | – | – | – | 28.7 | ·
Cc1nnc(Sc2cc(NCCCO)c([N+](=O)[O-])c3nonc23)s1 | 91 | – | · | – | 31 | 5.1 | –
O=S(=O)(Nc1cc2nc3ccccc3nc2n1Cc1ccccc1)c1ccc(Cl)cc1 | 60 | – | – | – | 111 | 6.3 | 67
Cc1nn(-c2ccccc2)c(Cl)c1C(=O)NCC(=O)O | – | – | – | – | – | · | ·
CC1(C)C=C2C(=NN(c3ccccc3)C(N)=C2C#N)CO1 | 90 | – | – | · | 50 | 1.5 | 100
COc1ccc(N/C=C2\CCc3ccccc3C2=O)cc1 | 71 | – | – | – | 34 | 19 | –
CCOC(=O)c1c(C)sc2c1N(C(=O)CCl)c1cc(Cl)ccc1S2 | 55 | – | – | · | – | 1.6 | ·
O=C1/C(=N\S(=O)(=O)c2cccs2)C([n+]2ccc(CCCc3ccccc3)cc2)=C([O-])c2ccccc21 | – | · | – | – | – | · | ·
Cc1cccc(NC(=O)c2nc[nH]c2C(=O)NC(C)C(=O)OC(C)(C)C)c1 (stereo unspecified) | · | · | · | – | · | · | ·
O=C(O)c1cc2c([nH]c1=O)CCCC2 | – | – | – | · | – | · | ·
Cc1ccc(NC2=C(NC(=O)c3ccccc3)C(=O)c3ccccc3C2=O)cc1Cl | 70 | – | – | – | 51 | 6.4 | 42
COc1ccc2c(Cl)c(C(=O)NN=C3CCCC(=O)C3)sc2c1 | · | · | · | – | · | · | ·
Cn1c(/C=N/Nc2nc3ccccc3[nH]2)nc2ccccc21 | – | – | – | · | – | · | ·
O=[N+]([O-])c1cc(O)c2ncccc2c1 | 37 | · | – | – | 35 | 12 | 52
CC(C)[n+]1ccn(C2=C([O-])c3ccccc3C(=O)/C2=N\S(=O)(=O)c2ccccc2)c1 | 31 | – | – | – | 33 | 21 | 31
CC=CC(=O)Nc1cccc(C2=NOC3(C2)CC(C(N)=O)N(C(=O)c2ccccc2)C3)c1 (stereo unspecified) | · | · | · | – | · | · | ·
O=C(CCN1C(=O)/C(=C/c2cccs2)SC1=S)Nc1ccc(C(=O)O)c(O)c1 | 44 | – | – | · | 32 | 31 | –
